Bioassay records (PubChem BioAssay)
The list is not random: actives were taken first. Their share in the collection is about 19%.
AMA1 RON2 block: inhibitors of Plasmodium falciparum AMA1-RON2 interaction | AlphaScreen AMA1-biotinylated RON2 peptide binding | Potency, µM (doses to about 58.2 µM), most hits filed as inhibitors | 0.2% of 360,000 active | AID 720542; also: nearly all actives have a fitted effect of over 45% in size
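AMA1 (3D7) with his tag at 25 nM final met compounds first, then biotinylated RON2 peptide at 25 nM; detection used donor plus acceptor beads, 10 µg/mL apiece, read by AlphaScreen after 30 min at room temperature.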
Pf growth 48h: P. falciparum growth inhibition at 48 hours (one generation); 5.9% of 310,000 active; Potency, µM (series often up to 28.7 µM), actives largely listed as inhibitors; AID 504832; P. falciparum luciferase growth in erythrocytes, 48 h
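Luminescence readout; reporter = integrated firefly luciferase in P. falciparum. RBC culture at 2% hematocrit, 0.1% parasitemia final, 37 C/5% CO2; decreased signal taken as growth inhibition.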
Shiga inhibitor: inhibitors of Shiga toxin in Vero cells. Vero cells, Shiga toxin protein synthesis inhibition reporter. inhibition, % at 38.7 µM. 9.2% of 290,000 active. AID 2315; in the data active = inhibition mostly above about 28%, no sharp cut-off; inactive = mostly below about 43%
Pf growth 96h: P. falciparum growth inhibition at 96 hours; AID 504834; P. falciparum luciferase reporter growth, 96 h; 6.9% of 320,000 active; Potency, µM (top dose mostly 28.7 µM), hits mostly inhibitors
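Two parasite generations (96 h, 37 C, 5% CO2) of compound exposure in infected erythrocytes (0.05% parasitemia, 2% hematocrit). Luciferase-reporter P. falciparum; decreased luminescence indicates inhibited growth, aimed at apicoplast-acting delayed death.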
SARS PLpro yeast: inhibitors of SARS-CoV papain-like protease in yeast; AID 485353; S. cerevisiae expressing SARS-CoV PLpro, growth rescue; Potency, µM (highest dose often 32.9 µM), actives largely listed as activators; 0.19% of 330,000 active; calls by dose curve; also: nearly all actives have a fitted effect of over 55% in size
Cycloheximide cs: affects cycloheximide protein synthesis inhibition readout, counter-screen. max response, %. 12% of 300,000 active. AID 2314. cell reporter, cycloheximide protein synthesis inhibition counterscreen; in the data active = max response mostly above about 13%, no sharp cut-off; inactive = mostly below about 14%; also: read at 38.3 µM for the half of the compounds with a filed dose
Of the large screens only hits and unclear results are named; the others gave an inactive call. Unless noted, calls follow the shape of the dose curve; as a rule, active = well fitted curve in the direction sought with a large enough effect; inconclusive = small, poorly fitted or top-dose-only effect, or another doubt; inactive = no such curve, though single readings can be large; an effect the other way counts as inactive or inconclusive.

O=C(NCC1COc2ccccc2O1)c1ccc(Cl)c(S(=O)(=O)N2CCOCC2)c1 (stereo not given)	Pf growth 48h inconclusive, Pf growth 96h 13.1µM (no result: Shiga inhibitor, Cycloheximide cs)
CC1CCN(CCCNC(=O)C2CC(=O)N(CCc3ccccc3)C2)CC1 (stereo not given)	none
CC(=O)c1ccc(-c2ccc(C(=O)NC3CCCCCC3)o2)cc1	Pf growth 48h inconclusive, Shiga inhibitor 41, Pf growth 96h inconclusive, Cycloheximide cs 28
Cc1nnc(SCC(=O)N(C)CC(=O)Nc2ccc(F)cc2)n1Cc1ccccc1	Pf growth 48h 9.3µM
CCOC(=O)c1c(C)nc2sc3c(=O)n(-c4ccc(OC)cc4)cnc3c2c1-c1ccc(OC)cc1	Pf growth 48h inconclusive, Pf growth 96h 11.7µM
COC(=O)[C@]12CCCCC=C1N(Cc1cccc3ccccc13)C(=O)[C@H](CC(=O)NCCC(C)C)C2	none (no result: Pf growth 48h, Shiga inhibitor, Pf growth 96h, SARS PLpro yeast, Cycloheximide cs)
COc1nnc(-c2ccc(C)c(S(=O)(=O)NCC3CCCO3)c2)c2ccccc12 (stereo not given)	Pf growth 48h inconclusive
CC(=O)C1=C(O)C(=O)N(c2cccc(C(=O)O)c2)C1c1ccc(F)cc1 (stereo not given)	Pf growth 96h inconclusive
O=C(O)c1ccc(S(=O)(=O)N[C@H](Cc2ccccc2)C(=O)O)cc1	none (no result: AMA1 RON2 block, Pf growth 48h, Pf growth 96h, SARS PLpro yeast)
Cc1cc(N)n2ncc(-c3cccc(Br)c3)c2n1	Shiga inhibitor 110, Cycloheximide cs 41
O=c1c(-c2ccc(F)cc2)coc2c3c(ccc12)OCCO3	Shiga inhibitor 87, Cycloheximide cs 44
CC(O)CN=c1cc(-c2ccccc2)oc2ccc(Cl)cc12 (stereo not given)	Pf growth 48h inconclusive, Shiga inhibitor 77, Pf growth 96h inconclusive, Cycloheximide cs 55
C=CCOc1ccc(CN(C)CC(O)COc2cccc3ccccc23)cc1 (stereo not given)	Pf growth 48h 10µM, Pf growth 96h inconclusive
CCC(=O)NC1=C(Cl)C(=O)C(NC(=O)CC)=C(Cl)C1=O	Pf growth 48h 7.38µM, Pf growth 96h 4.65µM, Cycloheximide cs 14.0
O=C(NC(=S)Nc1ccc(CN2CCCCC2)cc1)c1ccco1	none
O=C(Nc1ccc(Br)cc1)c1ccco1	Cycloheximide cs 29.8 (no result: Pf growth 96h)
COc1ccc(C2C=C(Nc3ccccc3)C(=O)N2c2ccccc2)cc1OC (stereo not given)	Shiga inhibitor 66, Pf growth 96h inconclusive, Cycloheximide cs 38
Nc1nc2c(s1)CCCCCCCCCC2	Pf growth 96h inconclusive
Cc1cccc(Nc2nc(N)c([N+](=O)[O-])c(N3CCCC(C)C3)n2)c1 (stereo not given)	AMA1 RON2 block inconclusive, Pf growth 48h 12µM, Pf growth 96h inconclusive
O=C(Nc1ccccc1N1CCCCC1)c1ncoc1-c1ccc(F)cc1	Pf growth 48h 3.3µM (no result: Pf growth 96h)
CC(C)(C)Nc1ncnc2c1cnn2-c1ccccc1	Shiga inhibitor 95.6, Cycloheximide cs 56.8
O=C(Nc1ccc([N+](=O)[O-])cc1Cl)c1cccc([N+](=O)[O-])c1	none (no result: Pf growth 48h, Shiga inhibitor, Pf growth 96h, SARS PLpro yeast, Cycloheximide cs)
COc1cc(/C(C)=N/N2CCN(c3ccccc3OC)CC2)ccc1O	Pf growth 96h inconclusive, Cycloheximide cs 21.6
CC(=O)c1csc(COc2ccc(Cl)cc2)n1	Shiga inhibitor 38, Cycloheximide cs 44
Cn1nccc1C(=O)Nc1ccn(C23CC4CC(CC(C4)C2)C3)n1	Shiga inhibitor 68.1, Cycloheximide cs 44.5
CCCC(c1nnnn1C1CCCC1)N1CCN(C(=O)c2ccco2)CC1 (stereo not given)	Pf growth 48h 11.7µM, Pf growth 96h inconclusive
CCOc1cc(CNc2ccc3c(c2)OCCO3)cc(Br)c1OCC(N)=O	Pf growth 48h inconclusive, Pf growth 96h inconclusive, Cycloheximide cs 20.4
CC(CN1C(C)CCCC1C)OC(=O)c1cccc(Br)c1 (stereo not given)	none
O=C(CN1C(=O)CSc2ccc(S(=O)(=O)N3CCCCC3)cc21)NCc1ccccc1	Pf growth 96h 4.1µM
Cc1ccc(-n2c3c(cc(C(=O)NCCCN4CCOCC4)c2=O)C(=O)CC(C)(C)C3)cc1	Pf growth 96h 0.828µM
O=C(CSc1nc2cc(Cl)ccc2s1)NC1CCCc2ccccc21 (stereo not given)	none
CCCSC1=C(C#N)C(c2cccs2)C(C(=O)Nc2ccccc2)=C(C)N1 (stereo not given)	Pf growth 48h 8.28µM
N#Cc1c(SCC(=O)Nc2nccs2)nc2c(c1-c1ccco1)CCCC2	Cycloheximide cs 17
Cc1ccc(C)c(C(=O)CCC(=O)Nc2ccc(N3CCN(C)CC3)cc2C)c1	none (no result: Pf growth 48h, Shiga inhibitor, Pf growth 96h, Cycloheximide cs)
CC1(OC(=O)C2CCCC2)C(=O)C=C2C=C(c3ccsc3)N(CCc3c[nH]c4ccccc34)C=C2C1=O (stereo not given)	Pf growth 48h 9.3µM, Pf growth 96h 13µM
CC(C)(C)Nc1c([N+](=O)[O-])c(=O)sc2ccccc12	none
O=C(NC1CCCC1)c1cccc(S(=O)(=O)N2CCCC2)c1	Pf growth 48h inconclusive (no result: Shiga inhibitor, Cycloheximide cs)
CC(=O)C1=CN(Cc2ccccc2)CCC1=O	none (no result: Pf growth 48h, Shiga inhibitor, Pf growth 96h, SARS PLpro yeast, Cycloheximide cs)
Cc1ccc(CCC(=O)Nc2ccc(C#N)cc2)o1	Pf growth 96h inconclusive
COc1ccc(NC(=O)Cn2ncc(Cl)c(Cl)c2=O)cc1S(=O)(=O)N1CCOCC1	Pf growth 48h inconclusive, Pf growth 96h inconclusive, Cycloheximide cs 19
CCOc1ccc(CNS(=O)(=O)c2cc(-c3cc(C)no3)ccc2OC)cc1OC	none
c1ccc(-c2nnc(CN3CCN(C(c4ccccc4)c4ccccc4)CC3)o2)cc1	Pf growth 96h 9.3µM
CC(C)C1COS(=O)(=O)NC1CC(=O)SC(C)(C)C (stereo not given)	none
COc1ccc(C(CNC(=O)c2cc3ccccc3cc2OC)N2CCCC2)cc1 (stereo not given)	Pf growth 96h 4.1µM (no result: Pf growth 48h)
CCc1ccccc1NC(=O)c1cnn(-c2ccccc2)c1C	Shiga inhibitor 36, Pf growth 96h inconclusive, Cycloheximide cs 16
CCn1nc(C)c(/C=N/NC(=S)Nc2ccc(Cl)cc2Cl)c1C	Shiga inhibitor active, Pf growth 96h inconclusive
Cc1ccc(C)c(OCCC(=O)Nc2cccc(S(=O)(=O)N3CCCCC3)c2)c1	Pf growth 48h 12µM, Pf growth 96h inconclusive (no result: Shiga inhibitor, Cycloheximide cs)
O=C(COC(=O)/C=C/c1ccc2c(c1)OCO2)Nc1ccc(S(=O)(=O)N2CCCC2)cc1	none
CCCNC(=O)c1cc(C)no1	Pf growth 96h inconclusive (no result: Pf growth 48h)
O=C(NCC(=O)N(CC1CCCO1)C1(C(=O)NC2CCCCC2)CCCCC1)c1ccccc1 (stereo not given)	Pf growth 96h inconclusive (no result: Pf growth 48h)
O=C(Cc1ccc(Cl)cc1)N1CCN(c2ccccc2)CC1	Cycloheximide cs 31
COC(=O)CSc1ccc2nnc(-c3ccc(OC)c(OC)c3)n2n1	none
CCOc1ncccc1C(=O)Nc1ccc2c(C)cc(=O)oc2c1	SARS PLpro yeast inconclusive
CN1CCC(C2(O)c3ccccc3CCc3ccccc32)CC1	Shiga inhibitor 58.3, Cycloheximide cs 34.5
Cc1ccc(CN2C(=O)C(C)Nc3ncnc(N4CCOCC4)c32)cc1 (stereo not given)	Pf growth 48h 10µM, Pf growth 96h 12µM (no result: Shiga inhibitor, Cycloheximide cs)
Cc1ccc(C2CN(C)C3(C(=O)Nc4ccccc43)C23COc2ccccc2C3=O)cc1 (stereo not given)	Pf growth 48h 15µM, Pf growth 96h inconclusive
Cc1cc(OCC(O)CN2CCN(CCO)CC2)ccc1C(C)C (stereo not given)	Pf growth 96h 9.28µM
COC(=O)c1cccc(NC(=O)c2cnccn2)c1	Pf growth 96h inconclusive
O=C(NCc1ccccc1)C(c1ccccc1)N(Cc1ccc2c(c1)OCO2)C(=O)Cc1cccs1 (stereo not given)	Pf growth 48h inconclusive
Cc1ccsc1/C=N/NC(=O)c1ccc(Cn2cc(Br)cn2)o1	Pf growth 48h inconclusive, Pf growth 96h inconclusive
